In PubChem BioAssay (NCATS):
Inconclusive results are not listed. A call without a number means that no potency is given here. Activity calls are given as the source filed them. Unless noted, calls come from the whole dose curve.

Tests used:
[1] = P-glycoprotein substrates identified in KB-3-1 adenocarcinoma cell line, qHTS therapeutic library screen (AID 1346986; active = well fitted curve in the direction sought with a large enough effect; an effect the other way counts as inactive or inconclusive; note: nearly all actives have a fitted effect of over 60% in size)
Procedure, shortened: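 Counter-screen: cherry-picked hits retested in the KB pair and in HEK-293 pcDNA/MDR-19 cells ± tariquidar. Primary screen used 72 h CellTiter-Glo viability in KB-3-1 and KB-8-5-11.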

[2] = P-glycoprotein substrates identified in KB-8-5-11 adenocarcinoma cell line, qHTS therapeutic library screen (AID 1346987; active = well fitted curve in the direction sought with a large enough effect; an effect the other way counts as inactive or inconclusive; note: series mostly up to about 44 µM; nearly all actives have a fitted effect of over 65% in size)
Procedure, shortened: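 P-gp-mediated resistance screen: KB-8-5-11 cells treated 72 h with compounds in dose-response. CellTiter-Glo viability.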

[3] = Natriuretic polypeptide receptor (hNpr1) antagonism - Pilot counterscreen GloSensor control cell line (AID 1347045); note: series mostly up to about 38 µM
Procedure, shortened: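 This counterscreen uses HEK293 cells expressing the GIP/pGS-40F cGMP biosensor. Compound-treated cells are challenged with 50 uM sodium nitroprusside, and the luciferase signal is compared before and after stimulation.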

[4] = biological target: Atrial natriuretic peptide receptor 1 (Homo sapiens) (UniProt P16066); experiment: Natriuretic polypeptide receptor (hNpr1) antagonism - Pilot screen (AID 1347049);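 note: agonist-evoked cGMP luminescence read 20 min after hNppA addition; series mostly up to about 58 µM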
Atrial natriuretic peptide receptor 1 (Homo sapiens), sequence (P16066 whole entry, looked up): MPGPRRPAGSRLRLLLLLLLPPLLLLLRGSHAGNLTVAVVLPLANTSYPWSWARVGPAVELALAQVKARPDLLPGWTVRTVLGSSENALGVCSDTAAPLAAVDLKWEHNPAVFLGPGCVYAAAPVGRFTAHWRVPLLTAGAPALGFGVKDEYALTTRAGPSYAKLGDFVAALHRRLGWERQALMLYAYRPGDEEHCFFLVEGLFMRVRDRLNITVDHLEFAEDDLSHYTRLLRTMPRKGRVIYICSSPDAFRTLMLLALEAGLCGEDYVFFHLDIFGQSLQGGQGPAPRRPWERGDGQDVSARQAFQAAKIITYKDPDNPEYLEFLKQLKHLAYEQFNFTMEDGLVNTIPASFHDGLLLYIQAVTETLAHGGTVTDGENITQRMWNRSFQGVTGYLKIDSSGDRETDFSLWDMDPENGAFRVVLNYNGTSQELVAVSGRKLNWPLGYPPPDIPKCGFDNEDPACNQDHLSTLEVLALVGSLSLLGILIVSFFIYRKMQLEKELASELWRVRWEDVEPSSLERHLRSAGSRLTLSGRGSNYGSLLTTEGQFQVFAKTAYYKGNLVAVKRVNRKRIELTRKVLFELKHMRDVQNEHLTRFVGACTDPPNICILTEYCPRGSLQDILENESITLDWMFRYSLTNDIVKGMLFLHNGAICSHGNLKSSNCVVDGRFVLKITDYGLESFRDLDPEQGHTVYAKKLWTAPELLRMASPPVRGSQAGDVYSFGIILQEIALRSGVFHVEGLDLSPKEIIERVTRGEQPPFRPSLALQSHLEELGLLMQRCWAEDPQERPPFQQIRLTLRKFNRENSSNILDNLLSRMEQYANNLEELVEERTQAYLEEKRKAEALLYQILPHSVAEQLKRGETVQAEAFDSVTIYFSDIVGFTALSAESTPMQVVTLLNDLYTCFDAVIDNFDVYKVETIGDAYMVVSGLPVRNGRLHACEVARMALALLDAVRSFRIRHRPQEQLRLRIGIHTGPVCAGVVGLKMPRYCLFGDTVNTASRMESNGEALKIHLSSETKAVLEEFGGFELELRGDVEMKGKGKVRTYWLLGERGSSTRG
Procedure, shortened: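 Readout is cGMP-driven firefly luciferase luminescence in HEK293 cells carrying hNpr1 and a PDE5-domain GloSensor, read before and 20 min after 0.1 nM hNppA stimulation. Cells had 2% substrate reagent for 2 h and test compound for 30 min.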

[5] = biological target: Atrial natriuretic peptide receptor 2 (Homo sapiens) (UniProt P20594); experiment: Natriuretic polypeptide receptor (hNpr2) antagonism - Pilot subtype selectivity assay (AID 1347050)
Atrial natriuretic peptide receptor 2 (Homo sapiens), sequence (P20594 whole entry, looked up): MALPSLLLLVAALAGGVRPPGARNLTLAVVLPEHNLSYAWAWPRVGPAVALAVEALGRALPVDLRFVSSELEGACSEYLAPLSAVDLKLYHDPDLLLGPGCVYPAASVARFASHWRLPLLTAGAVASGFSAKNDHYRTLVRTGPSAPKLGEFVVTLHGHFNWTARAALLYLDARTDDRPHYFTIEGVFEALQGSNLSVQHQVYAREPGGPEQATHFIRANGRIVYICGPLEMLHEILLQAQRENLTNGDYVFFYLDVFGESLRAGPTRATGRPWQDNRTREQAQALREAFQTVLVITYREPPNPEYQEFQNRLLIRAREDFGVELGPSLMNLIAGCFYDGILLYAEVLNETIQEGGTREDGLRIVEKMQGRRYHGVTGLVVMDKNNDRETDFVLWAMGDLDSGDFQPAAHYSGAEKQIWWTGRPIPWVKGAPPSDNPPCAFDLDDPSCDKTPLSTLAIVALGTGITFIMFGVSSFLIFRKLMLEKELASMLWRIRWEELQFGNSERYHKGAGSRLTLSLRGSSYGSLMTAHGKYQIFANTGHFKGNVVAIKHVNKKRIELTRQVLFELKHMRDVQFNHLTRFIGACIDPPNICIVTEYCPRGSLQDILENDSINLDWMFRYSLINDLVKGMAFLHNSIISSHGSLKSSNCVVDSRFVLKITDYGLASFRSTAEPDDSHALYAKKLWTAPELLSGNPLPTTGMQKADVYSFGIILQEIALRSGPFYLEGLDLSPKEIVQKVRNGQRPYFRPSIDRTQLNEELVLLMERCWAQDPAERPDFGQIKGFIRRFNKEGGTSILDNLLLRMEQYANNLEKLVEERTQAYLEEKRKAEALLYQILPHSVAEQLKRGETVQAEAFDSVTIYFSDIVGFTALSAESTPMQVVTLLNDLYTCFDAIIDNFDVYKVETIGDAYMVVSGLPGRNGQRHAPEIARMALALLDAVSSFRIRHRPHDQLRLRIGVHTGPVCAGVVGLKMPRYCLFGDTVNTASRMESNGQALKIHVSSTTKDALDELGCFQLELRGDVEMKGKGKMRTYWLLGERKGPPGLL
Procedure, shortened: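 Pilot selectivity screen against hNpr2: HEK293 cGMP-sensor cells are treated with LOPAC1280 compounds, then with hNppC peptide at 1 nM final. The cGMP-driven luminescence change over 20 min at room temperature is the read-out.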

[6] = NS1 protein of Zika virus - qHTS assay to identify small molecule inhibitors in human HEK 293 cells (AID 1347053; active = well fitted curve in the direction sought with a large enough effect; an effect the other way counts as inactive or inconclusive; note: series mostly up to about 46 µM; nearly all actives have a fitted effect of over 55% in size)
Procedure, shortened: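 HEK 293 cells, seeded 20 h at 37 C, were pretreated with compound 1 h, then infected with ZIKV MR766 (MOI = 0.5) for 24 h. NS1 was read by TR-FRET with two anti-NS1 antibodies, normalized to uninfected and infected wells.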

For `CN1C(=O)N(c2ccc(C#N)c(C(F)(F)F)c2)C(=O)[C@]1(CO)c1ccccc1`, the Potency [1] was “inactive” and the Potency [2] was “inactive”.
In the case of `C/C(O)=C(\C#N)C(=O)Nc1cc(Br)ccc1Br`, the Potency [1] is reported as “inactive”, the Potency [3] is reported as “inactive” and the Potency [4] is reported as “inactive”. The Potency [5] was “inactive”.
For `C[C@@H]1O[C@H](C[N+](C)(C)C)CS1`, the Potency [3] was “inactive”, the Potency [4] was “inactive” and the Potency [5] was “inactive”.
In the case of `C=CC(C)(C)c1[nH]c2cccc3c2c1C[C@@H]1[C@@H]3[C@@H](OC(C)=O)[C@H](C)CN1C`, the Potency [2] is reported as “inactive”.
With `Cc1cc(C(=O)CN2CCCC2)c(C)n1-c1ccc(F)cc1` the Potency [2] was “inactive”.
With `CCCN1CCc2cccc3c2[C@H]1Cc1ccc(O)c(O)c1-3` the Potency [3] was “inactive”, the Potency [4] was “inactive” and the Potency [5] was “inactive”.
For `CN1[C@H]2C[C@H](OC(=O)[C@H](CO)c3ccccc3)C[C@@H]1[C@@H](O)C2`, the Potency [2] was “inactive”.
With `C[C@@](O)(COc1ccc(C#N)cc1)C(=O)Nc1ccc(C#N)c(C(F)(F)F)c1` the Potency [2] was “inactive”.
With `CC(C)C1(OO)C=C2C(=O)CC3C(C)(C(=O)O)CCCC3(C)C2CC1` (configuration not stated) the Potency [2] was “inactive”.
With `O=C(N1CCOCC1)N1CCN(c2ccc(Cl)cc2)CC1` the Potency [2] was “inactive”.
For `C[Se]C[C@H](N)C(=O)O`, the Potency [3] was “inactive”, the Potency [4] was “inactive” and the Potency [5] was “inactive”.
For `CN1CCC[C@@H]1Cc1c[nH]c2ccc(Nc3ncccc3[N+](=O)[O-])cc12`, the Potency [2] was “inactive” and the outcome [6] was “inactive”.
In the case of `Cc1cccc(NC(=O)N[C@@H]2N=C(c3ccccc3)c3ccccc3N(C)C2=O)c1`, the Potency [2] is reported as “inactive”.
With `C[N+]1(C)C2CCC1CC(OC(=O)c1c[nH]c3ccccc13)C2` (configuration not stated) the Potency [3] was “inactive”, the Potency [4] was “inactive” and the Potency [5] was “inactive”. For the same compound, the outcome [6] was “inactive”.
In the case of `COc1ccc2c(c1O)-c1cccc3c1[C@@H](C2)N(C)CC3`, the Potency [3] is reported as “inactive”, the Potency [4] is reported as “inactive” and the Potency [5] is reported as “inactive”. For the same compound, the outcome [6] was “inactive”.
